The values that follow come from publication PMC11062922 (Nature Chemical Biology, 2023).

Read-outs that look alike come from different tables or passages of the source.

Design in all cases: species or system human, MV4-11 + K-562 + COLO205 + SK-N-BE2 + OVCAR-8
The test system of one experiment is ACAD11. Particulars: read-out: apparent Kd; compound concentrations: 100 nM and 1000 nM (sheet 'Samples'), CATDS: 2.6823851715364801E-2; n = 1.
The next experiment relates to ACVR1B. Particulars: read-out: apparent Kd, compound concentrations: 100 nM and 1000 nM (sheet 'Samples'), n = 1.
The next experiment has as its system ACVR1. Particulars: read-out: apparent Kd, compound concentrations: 100 nM and 1000 nM (sheet 'Samples'), n = 1.
For a further experiment, the system named is CDK16. Particulars: read-out: apparent Kd, compound concentrations: 100 nM and 1000 nM (sheet 'Samples'), n = 1.
The subject of another experiment is CDKL5. Particulars: read-out: apparent Kd; compound concentrations: 100 nM and 1000 nM (sheet 'Samples'), CATDS: 0.115641908649272; n = 1.
In the next experiment the test system is GSK3A. The conditions noted are these: read-out: apparent Kd; compound concentrations: 100 nM and 1000 nM (sheet 'Samples'), CATDS: 8.2277419546057398E-2; n = 1.
Another experiment deals with GSK3B. Particulars: read-out: apparent Kd; compound concentrations: 100 nM and 1000 nM (sheet 'Samples'), CATDS: 7.3478066296280203E-2; n = 1.
In another experiment the test system is MAP2K5. Particulars: read-out: apparent Kd, compound concentrations: 100 nM and 1000 nM (sheet 'Samples'), n = 1.
The test system of the next experiment is ZAK. The conditions noted are these: read-out: apparent Kd, n = 1.
The subject of the next experiment is DYRK1A. Particulars: read-out: apparent Kd; compound concentrations: 100 nM and 1000 nM (sheet 'Samples'), CATDS: 0.43183776325706602; n = 1.
The test system of a further experiment is BTK. The conditions noted are these: read-out: apparent Kd, compound concentrations: 100 nM and 1000 nM (sheet 'Samples'), n = 1.
Another experiment concerns CSK. Particulars: read-out: apparent Kd; compound concentrations: 100 nM and 1000 nM (sheet 'Samples'), CATDS: 1.5702412967624198E-2; n = 1.
The next experiment concerns DDR1. Particulars: read-out: apparent Kd, n = 1.
A further experiment concerns FRK. Particulars: read-out: apparent Kd, compound concentrations: 100 nM and 1000 nM (sheet 'Samples'), n = 1.
The test system of a further experiment is LYN. The conditions noted are these: read-out: apparent Kd, compound concentrations: 100 nM and 1000 nM (sheet 'Samples'), n = 1.
For a further experiment, the system named is SIK2. The conditions noted are these: read-out: apparent Kd, compound concentrations: 100 nM and 1000 nM (sheet 'Samples'), n = 1.
The next experiment concerns SRC. Particulars: read-out: apparent Kd, compound concentrations: 100 nM and 1000 nM (sheet 'Samples'), n = 1.
The test system of another experiment is EGFR. The conditions noted are these: read-out: apparent Kd, n = 1.
The subject of another experiment is EPHA1. The conditions noted are these: read-out: apparent Kd, compound concentrations: 100 nM and 1000 nM (sheet 'Samples'), n = 1.
The subject of another experiment is FLT3. Particulars: read-out: apparent Kd, n = 1.
[1] abbreviates: compound concentrations:100 nM and 1000 nM (sheet 'Samples').

For `COc1cccc(-n2ncc3c(N/N=C/c4ccc(C(=O)NCCN(C)C)cc4)ncnc32)c1.Cl` [GW784307A], the potency estimated from few doses was 1620 nM with ACAD11; 315 nM in the experiment with ACVR1B (CATDS: 4.53928679778344E-2); 12.6 nM with ACVR1 (CATDS: 0.29663347499665699); 2020 nM in the experiment on CDK16 (CATDS: 2.5546052944154699E-2); 49.3 nM with CDKL5; 89 nM in the experiment with GSK3A. Also, the potency estimated from few doses was 110 nM in the experiment on GSK3B; 2320 nM in the experiment with MAP2K5 (CATDS: 2.4851428787040001E-2); 834 nM with ZAK (compound concentrations: 100 nM and 1000 nM (sheet 'Samples'), CATDS: 3.20798372195591E-2).
Consider `NC1=NC(=O)/C(=C/c2ccc3ncccc3c2)S1` [RO4569139-000], for which the potency estimated from few doses in the experiment with DYRK1A is 39.3 nM.
With `Cc1ccc(O)cc1Nc1ccnc2cc(-c3ccc(CN4CCCCC4)o3)ccc12` [GW557777X], the potency estimated from few doses with ACVR1B (CATDS: 2.3041961266034101E-2) is 60.3 nM; in the experiment on ACVR1 (CATDS: 2.9506962076646302E-2), 25.6 nM; with BTK (CATDS: 1.36078174892899E-2) it was 960 nM; in the experiment on CSK, 358 nM; in the experiment with DDR1 (compound concentrations: 100 nM and 1000 nM (sheet 'Samples'), CATDS: 1.3388843859825601E-2) it was 1100 nM; in the experiment on FRK (CATDS: 4.1928462897336198E-2) it was 9.28 nM. In addition, the potency estimated from few doses with LYN (CATDS: 1.9191353458574801E-2) is 128 nM; with SIK2 (CATDS: 1.7387307110144301E-2) it was 205 nM; in the experiment with SRC (CATDS: 2.30493923024673E-2) it was 60.3 nM; in the experiment on ZAK (compound concentrations: 100 nM and 1000 nM (sheet 'Samples'), CATDS: 1.4248568360294899E-2) it was 672 nM.
Regarding `Nc1nc(-c2cccnc2)c(-c2ccnc3ccccc23)s1` [GW684083X], the potency estimated from few doses in the experiment on ZAK (setting [1]) is 1440 nM.
As to `CS(=O)(=O)CCNCc1ccc(-c2ccc3ncnc(Nc4ccc(OCc5cccc(F)c5)c(C(F)(F)F)c4)c3c2)o1` [GW576484X], the potency estimated from few doses with EGFR (compound concentrations: 100 nM and 1000 nM (sheet 'Samples'), CATDS: 4.6980711652152798E-2) was 2290 nM.
Consider `Cl.Oc1cccc(Nc2ccnc3cc(-c4ccncc4)ccc23)c1` [GW494601A], for which the potency estimated from few doses in the experiment on ACVR1B (CATDS: 4.2820592961585899E-2) is 73.7 nM; in the experiment on ACVR1 (CATDS: 4.3782572898148998E-2), 69 nM; in the experiment with EPHA1 (CATDS: 8.3232336419421196E-2), 14.3 nM; in the experiment on FRK (CATDS: 2.21362656072501E-2), 843 nM; in the experiment with SIK2 (CATDS: 2.1329898966899598E-2), 1020 nM; in the experiment with ZAK (compound concentrations: 100 nM and 1000 nM (sheet 'Samples'), CATDS: 1.9718010562251101E-2), 1580 nM.
For `Cc1cccc(Nc2nc(NCCN)ncc2C(N)=O)c1` [GSK1292139B], the potency estimated from few doses with SIK2 (CATDS: 8.4015516979832894E-2) is 925 nM.
For `CS(=O)(=O)Cc1ccc(Nc2nccc(-c3c(-c4cccc(NC(=O)C5CCCCC5)c4)nn4ncccc34)n2)cc1` [GSK350559A], the potency estimated from few doses with DDR1 (setting [1]) was 401 nM; with EGFR (setting [1]) it was 1890 nM; in the experiment with FLT3 (setting [1]), 660 nM.
`Cc1ccc(O)cc1Nc1ccnc2cc(-c3ccccn3)ccc12.Cl` [GW440139A]: the potency estimated from few doses is 9.88 nM in the experiment with ACVR1B (CATDS: 0.14783179697021401), 556 nM with ACVR1 (CATDS: 2.9577067141002798E-2) and 38.9 nM in the experiment on EPHA1 (CATDS: 6.90247660864724E-2).
As to `Cl.Cl.Cl.c1ccc(Oc2ccc(Nc3ccnc4cc(-c5ccc(CN6CCNCC6)o5)ccc34)cc2)nc1.c1ccc(Oc2ccc(Nc3ccnc4cc(-c5ccc(CN6CCNCC6)o5)ccc34)cc2)nc1` [GW567142A], the potency estimated from few doses in the experiment on BTK (CATDS: 2.14657129362281E-2) was 922 nM; in the experiment on CDK16 (CATDS: 1.6285845495215501E-2), 2450 nM; in the experiment with EGFR (compound concentrations: 100 nM and 1000 nM (sheet 'Samples'), CATDS: 4.6801095990659902E-2) it was 143 nM; in the experiment on EPHA1 (CATDS: 3.01720788002969E-2), 372 nM; with FLT3 (compound concentrations: 100 nM and 1000 nM (sheet 'Samples'), CATDS: 3.3367464965841198E-2) it was 294 nM; in the experiment on FRK (CATDS: 2.55518807835587E-2), 566 nM. Moreover, the potency estimated from few doses is 598 nM in the experiment with LYN (CATDS: 2.5031582152460801E-2); 111 nM in the experiment with MAP2K5 (CATDS: 5.3465139975610303E-2); 70.8 nM in the experiment with SRC (CATDS: 6.9151530133692504E-2); 1140 nM with ZAK (compound concentrations: 100 nM and 1000 nM (sheet 'Samples'), CATDS: 2.00291787525065E-2).
